The values that follow come from PubChem BioAssay (NCI).

Structures are written as SMILES. Compounds without any hit were thinned out: in the full panel of roughly 83,000, 20% have a hit.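 Growth was measured after 48 h exposure to one concentration of compound in 96-well plates. Values under 10 count as active.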 Unmarked numbers belong to inactive results. Activity calls are given as the source filed them.

Some test systems named below: T-47D breast; BT-549 breast; MDA-MB-435 melanoma; SW-620 colon; MCF7 breast; HCT-116 colon; HCC-2998 colon; KM12 colon.
Common to all, as to experiment: NCI-60 one-dose screen, 48 h (100 = growth as untreated, 0 = no growth, -100 = all killed)
What all share (conditions): 10 µM unless noted

On to `COc1cccc(-c2nn(-c3ccccc3)cc2-c2ccnc(N3CCOCC3)c2)c1`, for which the growth in the experiment on T-47D breast was 51.7%; in the experiment with BT-549 breast, 87.9%; in the experiment on MDA-MB-435 melanoma, 98.9%; in the experiment on SW-620 colon, 105%; in the experiment with MCF7 breast, 87%; with HCT-116 colon, 79.8%. In addition, the growth in the experiment on HCC-2998 colon was 93.8%; in the experiment on KM12 colon it was 86.1%.

In the case of `COc1ccc(-c2[nH]c3ccc(OC)cc3c2/C=C(\C#N)S(=O)(=O)c2ccccc2)cc1`, the growth in the experiment on T-47D breast is 34.4%; in the experiment with BT-549 breast, 46.6%; in the experiment on MDA-MB-435 melanoma, 1.86% (active); with SW-620 colon, 32.8%; in the experiment with MCF7 breast, 7.23% (active); in the experiment on HCT-116 colon, 19.4%. Moreover, the growth with HCC-2998 colon was -19.7% (active); with KM12 colon, 10.8%.

As to `COc1ccc(/C=C/c2c(C(=O)/C=C/c3ccc(C(F)(F)F)cc3)c(C)nc3ccccc23)cc1`, the growth is -13.3% (active) in the experiment on T-47D breast; -14.2% (active) with BT-549 breast; -56.5% (active) in the experiment with MDA-MB-435 melanoma; -42.3% (active) in the experiment on SW-620 colon; 1.41% (active) with MCF7 breast; -67.8% (active) in the experiment on HCT-116 colon. The figures for the growth with HCC-2998 colon and with KM12 colon were -77% (active) and -67.6% (active), respectively.

For the compound `COc1ccccc1/C=C1\Oc2cc(OCCN3CCC(Cc4ccccc4)CC3)ccc2C1=O`, the growth in the experiment with T-47D breast is 85.8%; in the experiment on BT-549 breast, 85.4%; in the experiment with MDA-MB-435 melanoma it was 91.1%; with SW-620 colon it was 69.1%; in the experiment on MCF7 breast, 80.1%; in the experiment with HCT-116 colon it was 73.9%. The figures for the growth with HCC-2998 colon and in the experiment with KM12 colon were 37.9% and 91.7%, respectively.

On to `CN1CCN(c2ccc(-c3ccc4ncc(C#N)c(Nc5ccc(F)c(Cl)c5)c4c3)cn2)CC1`, for which the growth was 60.8% with T-47D breast; 60.3% in the experiment on BT-549 breast; 81.6% in the experiment with MDA-MB-435 melanoma; 53.4% with SW-620 colon; 66.9% with MCF7 breast; 32.8% in the experiment with HCT-116 colon. Moreover, the figures for the growth in the experiment with HCC-2998 colon and with KM12 colon were 68.9% and 80.7%, respectively.

In the case of `CCOC(=O)Cn1c(C)c(/C=N/NC(=O)c2cc3c(ccc4ccccc43)o2)c2ccccc21`, the growth in the experiment on T-47D breast is 58.7%; in the experiment with BT-549 breast, 35.3%; with MDA-MB-435 melanoma, -11.4% (active); in the experiment on SW-620 colon it was 30.4%; in the experiment with MCF7 breast, 17%; in the experiment on HCT-116 colon, 8.16% (active). For the same compound, the growth with HCC-2998 colon is 31.3%; in the experiment with KM12 colon, 15.6%.

With `CN1C(=O)CNC(=O)[C@H](NC(=O)c2nc3ccccc3cc2O)CSSC[C@H]1C(=O)NCCc1nc2ccccc2cc1O`, the growth in the experiment on T-47D breast is 65.3%; in the experiment on BT-549 breast, 79.4%; in the experiment on MDA-MB-435 melanoma it was 42.4%; in the experiment with SW-620 colon it was 34%; in the experiment with MCF7 breast, 47.5%; with HCT-116 colon, 80%. Also, the growth with HCC-2998 colon is 67.7%; with KM12 colon, 30%.

Take `C[C@H]1[C@H]2[C@H]3CC[C@@H]4[C@@]5(C)CC[C@H](O)C(C)(C)[C@@H]5CC[C@@]4(C)[C@]3(C)CC[C@]23CO[C@]1(C)[C@@H](C(=O)/C=C\c1cccnc1)C3`: the growth in the experiment with T-47D breast was 30.2%; in the experiment on BT-549 breast it was 57.2%; in the experiment with MDA-MB-435 melanoma it was 34.5%; in the experiment with SW-620 colon, 32.3%; in the experiment with MCF7 breast it was 23.7%; with HCT-116 colon, 14.4%. Further, the results for the growth in the experiment with HCC-2998 colon and in the experiment with KM12 colon were 69.9% and 54.4%, respectively.

Regarding `O=C(Nc1ccc(Cl)cc1F)c1cc(Cl)ccc1O`, the growth was 0.896% (active) in the experiment with T-47D breast; -25.3% (active) in the experiment with BT-549 breast; -11.4% (active) in the experiment on MDA-MB-435 melanoma; 5.92% (active) with SW-620 colon; 2.27% (active) with MCF7 breast; -25.5% (active) in the experiment with HCT-116 colon. Also, the growth in the experiment on HCC-2998 colon was 8.54% (active); with KM12 colon, -23.6% (active).

As for `COc1ccc(/C=N/Nc2cc(=O)[nH]c3ccc(Cl)cc23)cc1`, the growth with T-47D breast was 42.4%; in the experiment with BT-549 breast, 32.1%; in the experiment with MDA-MB-435 melanoma it was 43.2%; with SW-620 colon it was 37.9%; in the experiment with MCF7 breast it was 35.2%; in the experiment on HCT-116 colon, 8.92% (active). Moreover, the growth in the experiment on HCC-2998 colon is 88.8%; in the experiment on KM12 colon, 46.6%.

Regarding `Cc1cc(N2CCCC2)nc(N(CCCNc2ccnc3cc(Cl)ccc23)Cc2ccccn2)n1`, the growth with T-47D breast was 68.6%; in the experiment on BT-549 breast it was 64.9%; in the experiment on MDA-MB-435 melanoma, 19.1%; in the experiment with SW-620 colon it was 44.5%; with MCF7 breast, 47.3%; with HCT-116 colon, 16.3%. For the same compound, the growth with HCC-2998 colon is 79.5%; in the experiment with KM12 colon it was 63.8%.

On to `COc1cc(C(=O)c2cc(C)c3[nH]c4ccc(O)cc4c3c2C)cc(OC)c1OC`, for which the growth was 38.5% in the experiment on T-47D breast; -1.57% (active) in the experiment with BT-549 breast; -6.06% (active) with MDA-MB-435 melanoma; 31.2% in the experiment with SW-620 colon; 11% with MCF7 breast; -5.93% (active) in the experiment with HCT-116 colon. For the same compound, the growth with HCC-2998 colon is 20.6%; with KM12 colon it was 4.49% (active).

`N#C/C(=C\c1ccc(F)cc1)n1nc2cccc(F)c2n1`: the growth is 33% in the experiment with T-47D breast; 60.8% in the experiment on BT-549 breast; -55.4% (active) with MDA-MB-435 melanoma; 18.9% with SW-620 colon; 14.1% in the experiment with MCF7 breast; 20.8% with HCT-116 colon. Also, the results for the growth in the experiment with HCC-2998 colon and with KM12 colon were 93.8% and 16.4%, respectively.

Consider `O=C1NC(=O)C(c2ccccc2)(c2ccccc2)N1Cc1cn(-c2c3ccccc3nc3ccccc23)nn1`, for which the growth was 63.6% with T-47D breast; 81.5% with BT-549 breast; 94.4% in the experiment on MDA-MB-435 melanoma; 85.6% with SW-620 colon; 73.9% with MCF7 breast; 68.1% in the experiment on HCT-116 colon. Further, the growth in the experiment with HCC-2998 colon is 104%; with KM12 colon it was 91.2%.
